PostGolgi yeast = growth inhibition of a yeast mutant, post-Golgi transport screen | post-Golgi transport phenotypic cell assay | inhibition, % at 10 µM | 0.9% of 98,000 active;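 further: yeast cells grown in 1536-well plates; yeast grown about 18 h at 30C before absorbance read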
PostGolgi ctrl = growth of the yeast control strain, post-Golgi counter-screen. 5% of 98,000 active. efflux-deficient yeast background strain, growth absorbance A615, 16 h. inhibition, % at 10 µM
CYP2C19 inh = blocks human cytochrome P450 2C19 | 21% of 96,000 active | P33261 | inhibition, % at 5 µM | CYP2C19 Supersomes, luciferin-H EGE luminescence, 30 min;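 active means CYP2C19 inhibition above a set limit at 5 µM in the primary screen, cut at about 50% in these data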
CYP2C9 inhib = human CYP2C9 inhibition; CYP2C9 Supersomes, luciferin-H conversion, luminescence; inhibition, % at 5 µM; P11712; 20% of 96,000 active;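 active means blocking of liver enzyme CYP2C9 beyond about 50% at 5 µM, limit read from the data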
Target sequence (P11712 whole entry, looked up): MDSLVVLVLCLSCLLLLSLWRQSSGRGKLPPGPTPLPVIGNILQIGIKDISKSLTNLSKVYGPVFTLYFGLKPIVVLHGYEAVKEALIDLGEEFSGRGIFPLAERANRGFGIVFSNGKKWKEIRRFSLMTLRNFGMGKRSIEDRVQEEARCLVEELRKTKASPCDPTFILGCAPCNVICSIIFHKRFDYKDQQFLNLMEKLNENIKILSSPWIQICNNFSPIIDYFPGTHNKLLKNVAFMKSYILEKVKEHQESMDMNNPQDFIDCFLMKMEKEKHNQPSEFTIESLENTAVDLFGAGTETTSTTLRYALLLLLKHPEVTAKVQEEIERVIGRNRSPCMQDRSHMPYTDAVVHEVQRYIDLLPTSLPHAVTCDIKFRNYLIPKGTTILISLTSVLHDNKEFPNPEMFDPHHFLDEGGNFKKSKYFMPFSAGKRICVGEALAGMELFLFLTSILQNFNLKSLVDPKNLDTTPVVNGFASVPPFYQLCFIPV
CYP2C9 activ = increases human cytochrome P450 2C9 activity; recombinant CYP2C9, luciferin-H conversion, luminescence; active compounds read high; factor 1 = untreated enzyme, 0 = blocked; activation factor at 5 µM; 1.4% of 96,000 active; AID 1024;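 active means activation factor of 2 or more for CYP2C9 at a 5 µM dose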
CYP2C19 act = activators of human cytochrome P450 2C19 | 96,000 tested, under 10 active | AID 1025 | recombinant CYP2C19, luciferin-H EGE luminescence; active compounds read high; 0 = fully inhibited enzyme, 1 = untreated enzyme | activation factor at 5 µM;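 active means activation factor of at least 2 at 5 µM in the primary screen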
Hits are given with their value; - = inactive; . = no result shown. A selection: hits, their analogues and other compounds. The true share with any hit is near 32%. Unless noted, no stated cut-off is given here; in the data, active means inhibition above about 30%; inactive means the rest.

SMILES | PostGolgi yeast | PostGolgi ctrl | CYP2C19 inh | CYP2C9 inhib | CYP2C9 activ | CYP2C19 act
CCCCN1CCc2c1nc1ccc(Br)cc1c2N | - | - | - | - | - | -
C=CCn1c(=O)c2ccccc2n2c(SC(C)C(=O)Nc3nc(-c4ccccc4)cs3)nnc12 (configuration not stated) | - | - | . | . | . | .
Cc1cccc(NC2(C(F)(F)F)N=C3SCCN3C2=O)n1 (configuration not stated) | - | - | - | - | - | -
CC(C)NC(=O)c1onc(CSc2cccc(F)c2)c1C(=O)O | - | - | - | - | - | -
COc1ccc(OC)c(C2CC(=O)N3CN(c4ccccc4)CSC3=C2C#N)c1 (configuration not stated) | - | - | - | 60 | - | -
CCC(=O)N(CC)C1=C(O)c2ccccc2C(=O)C1=O | - | - | - | - | - | -
CCOC(=O)C1=C(C)NC(SCc2cc(=O)[nH][nH]2)=C(C#N)C1c1cccs1 (configuration not stated) | - | - | 90 | 79 | - | -
NC(=O)C1CCN(c2ncnc3c2c(-c2ccccc2)cn3-c2ccccc2)CC1 | - | - | - | - | - | -
Cc1cc(C)nc(NCC(O)CNc2ccccc2Cl)n1 (configuration not stated) | - | - | . | . | . | .
CCOC(=O)C1=C(c2ccccc2)NC(SCC(=O)Nc2cccc(C)c2)=C(C#N)C1c1ccco1 (configuration not stated) | - | - | 60 | 92 | - | -
COc1ccc(Cn2c(CCC(=O)NCc3ccco3)nc3cccnc32)cc1 | - | - | - | - | - | -
Cc1cc(C)cc(OC(=O)CS(=O)c2ccc(C(F)(F)F)cc2[N+](=O)[O-])c1 (configuration not stated) | - | 35 | - | - | 2 | -
O=C(CCCC(=O)N(CC(=O)NC1CCCC1)C1CCCC1)Nc1ccccn1 | - | 34 | - | - | - | -
O=Cc1ccc(N2CCCCCC2)cc1 | - | - | 88.8 | - | - | -
CS(=O)(=O)N1CCC(C(=O)NCc2ccco2)CC1 | - | - | - | - | - | -
Cc1ccc(C)c(CN2C(=O)C(C)Oc3ccc(C)cc32)c1 (configuration not stated) | - | - | - | - | - | -
CC1CCc2nc3ccc(S(=O)(=O)N4CCC(C(=O)NC5CCCC5)CC4)cc3c(C(=O)O)c2C1 (configuration not stated) | - | - | - | 59.8 | - | -
COc1ccc(Oc2cn[nH]c2-c2ccc(O)cc2O)cc1 | - | - | 99.9 | 98.8 | - | -
COCCn1nnnc1C(CC(C)C)N1CCN(C(=O)c2ccco2)CC1 (configuration not stated) | - | - | - | - | - | -
CCC(=O)NCCC(c1ccco1)c1ccccc1OC (configuration not stated) | - | - | . | . | . | .
O=C(NCc1ccc2c(c1)OCO2)C1CCCN1C(=O)Nc1cccc(F)c1 (configuration not stated) | - | - | . | . | . | .
Cc1onc(-c2ccccc2)c1C(=O)Nc1ccc(S(=O)(=O)NC2=NCCCCC2)cc1 | - | - | - | - | - | -
CCCCn1c(-c2nn(C)cc2Cl)n[nH]c1=S | - | - | 52 | - | - | -
Cn1nc(-c2ccccc2)c(-c2nc(-c3cccc(Cl)c3)no2)c1Cl | - | - | - | 60 | - | -
COc1ccc(CNC(=O)COC(=O)c2cc(-c3ccco3)nc3ccccc23)cc1 | - | - | - | - | - | -
SMILES | PostGolgi yeast | PostGolgi ctrl | CYP2C19 inh | CYP2C9 inhib | CYP2C9 activ | CYP2C19 act
COc1ccc(OC)c(C2=NOC(C(=O)Nc3cccc(C(C)=O)c3)C2)c1 (configuration not stated) | - | - | 52 | - | 2.3 | -
CON1C(=O)C(=O)N(OC)C(C)(C)C1C (configuration not stated) | - | 31 | - | - | - | -
Cc1ccc(S(=O)(=O)N2CN(Cc3ccco3)c3nc4ccccc4nc32)cc1C | - | 32 | 68 | 84 | - | -
COC(=O)CN(C(=O)CSc1nnc(-c2cccc(OC)c2)o1)c1ccc(OC)cc1 | - | - | - | 60 | - | -
Cc1nn(Cc2ccc(F)cc2)c(C)c1NC(=O)c1cnn2cccnc12 | - | - | - | - | - | -
O=c1c2ccccc2n(Cc2ccccc2F)c(=O)n1Cc1ccccc1F | - | - | - | - | - | -
CC(=O)CC(C)(C)n1nnc(-c2ccccc2)n1 | - | - | 62 | - | - | -
Cc1ccccc1N1C(=O)N(c2cccc(C(F)(F)F)c2)C2CS(=O)(=O)CC21 (configuration not stated) | - | 39.4 | 63.2 | - | - | -
COc1ccc2c(CC(=O)OCC(=O)N3CCc4ccccc43)coc2c1 | - | - | - | - | - | -
CC(=O)N1CCc2cc(S(=O)(=O)NC3CCCc4ccccc43)ccc21 (configuration not stated) | - | - | . | . | . | .
O=C1CS/C(=C\[N+](=O)[O-])N1c1ccc(OC(F)(F)F)cc1 | - | - | - | - | - | -
Cc1ccc2c(c1)CCCN2C(=O)c1cc2ccccc2oc1=O | - | - | - | - | 2.8 | -
CCn1c(SCC(=O)c2c[nH]c3ccccc23)nnc1-c1cccs1 | - | - | 70 | - | - | -
CC1=C(C(=O)OC(C)C)C(c2ccc(Br)s2)NC(=O)N1 (configuration not stated) | - | - | 82.1 | - | - | -
CCOc1ccccc1NC(=O)CSc1nnc(-c2cnccn2)n1CC | - | - | 88 | - | - | -
CCCC(=O)NC(C)c1nc2ccccc2n1CC (configuration not stated) | - | - | - | - | - | -
CCSc1ccccc1C(=O)NCCCn1ccnc1 | - | - | 92 | 63 | - | -
Cc1cc2ccc(C)c(C)c2nc1SCC#N | - | - | - | - | - | -
CCC(C)c1ccccc1NC(=O)COC(=O)c1ccc(C)c(NC(=O)c2ccco2)c1 (configuration not stated) | - | - | 74.8 | - | - | -
O=C(NCc1ccco1)c1cc(-c2ccccc2)on1 | - | - | - | - | 2.1 | -
CCCC1c2ccc(C)n2CCN1C(=O)Nc1ccc(F)cc1 (configuration not stated) | - | - | - | - | - | -
O=C(CSc1nnc(-c2ccco2)o1)NC(=O)Cc1ccccc1 | - | - | - | - | - | -
COc1cccc(OC)c1C(=O)NN1CCCCC1 | - | - | - | - | - | -
Cc1ccc(SC(C)C(=O)Nc2ncn[nH]2)cc1 (configuration not stated) | 42 | - | - | - | - | -
O=C(COC(=O)c1cccc(S(=O)(=O)N2CCOCC2)c1)Nc1nc(-c2ccccc2Cl)cs1 | - | - | 67 | 74 | - | -
Cc1nc(NC(=O)COC(=O)C(NC(=O)c2ccco2)C(C)C)c(Cl)cc1Cl (configuration not stated) | - | - | 94.7 | - | - | -
Cc1ccccc1Cc1c(C)nc2c(C(=O)NCc3ccco3)cnn2c1C | - | 42.4 | 56.2 | 86.6 | - | -
CC(C)n1c(-c2ccco2)csc1=Nc1cccnc1 | - | - | 65 | 60 | - | -
CCOc1cc2c(C#N)c(N3CCOCC3)nc(N)c2c(N)n1 | - | - | - | - | - | -
Cc1cc(C)c(NC(=O)CC(C)(C)C)c(Cl)c1 | - | - | - | - | - | -

High-throughput results as filed in PubChem BioAssay.
